A selection: hits, their analogues and other compounds. The true share with any hit is near 0.74%.
Vif-A3G inh – qHTS for Inhibitors of Vif-A3G Interactions: qHTS | DNA dC->dU-editing enzyme APOBEC-3G (Homo sapiens), Q9HC16 | HeLa A3G-eYFP + Vif (tagged APOBEC3G with the HIV-1 protein that degrades it), YFP fluorescence, overnight | Potency, µM (series often up to 46.1 µM), for inactives: at the top dose activity, negative = active, most hits filed as inhibitors | 410,000 tested, 0.076% active | AID 602310, 2012; also: potency is read from the fitted curve at half-maximal effect; % is scaled to controls: 0 for no effect and ±100 for the full control effect; nearly all actives have a fitted effect of over 60% in size
Target sequence (Q9HC16 whole entry, looked up): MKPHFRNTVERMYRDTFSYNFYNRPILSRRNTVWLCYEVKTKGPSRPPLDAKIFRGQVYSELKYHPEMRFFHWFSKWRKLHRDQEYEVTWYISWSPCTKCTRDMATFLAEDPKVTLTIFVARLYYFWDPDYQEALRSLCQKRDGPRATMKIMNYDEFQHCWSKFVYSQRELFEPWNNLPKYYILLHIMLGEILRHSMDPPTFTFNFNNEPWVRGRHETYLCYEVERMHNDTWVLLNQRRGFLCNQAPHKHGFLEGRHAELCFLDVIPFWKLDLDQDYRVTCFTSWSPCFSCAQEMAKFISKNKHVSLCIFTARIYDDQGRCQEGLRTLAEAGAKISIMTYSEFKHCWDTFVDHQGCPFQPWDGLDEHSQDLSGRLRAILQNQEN
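Read-out is eYFP fluorescence (Ex 488/Em 500-530) from Vif-expressing HeLa A3G-eYFP cells; more signal means A3G escaped Vif-mediated degradation. Cells plated overnight, compound pinned in, incubated overnight at 37 deg C.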
Vif-A3F inh – qHTS for Inhibitors of Vif-A3F Interactions: qHTS; HeLa A3F-eYFP + Vif (tagged APOBEC3F with the HIV-1 protein that degrades it), YFP fluorescence increase; Potency, µM (doses to about 46.1 µM), for inactives: at the top dose activity, negative = active; 390,000 tested, 0.2% active; also: potency is read from the fitted curve at half-maximal effect; % of control where 0% means no effect; nearly all actives have a fitted effect of over 65% in size
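Fluorescence increase (Ex 488/Em 500-530) after overnight compound treatment at 37 deg C flags inhibition of Vif-driven A3F-eYFP loss in stable HeLa A3F-eYFP/Vif cells seeded overnight beforehand.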
Glioma ERSR ind – qHTS for Inducers of the Endoplasmic Reticulum Stress Response (ERSR) in Human Glioma: qHTS; Potency, µM, inactives show at the top dose activation, most hits filed as activators; 420,000 tested, 0.02% active; U87-MG GRP78 promoter luciferase reporter, 16 h; also: potency is read from the fitted curve at half-maximal effect; series mostly up to about 76 µM; % of control where 0% means no effect; nearly all actives have a fitted effect of over 35% in size
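ERSR induction read as luciferase luminescence (Bright-Glo, 10 min at room temperature) in stably transfected human U87-MG glioma cells exposed to compounds for 16 h, using GRP78 as sensor.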
PINK1 modulator – A Quantitative High throughput Screen to Identify Chemical Modulators of PINK1 Expression; PINK1 immunofluorescence, high-content cytometry, 24 h; Potency, µM (top dose mostly 76.6 µM), for inactives: top-dose activation (PINK1 increase), actives largely listed as activators; 410,000 tested, 0.2% active; active = well fitted activation curve with a large enough effect; inconclusive = small, poorly fitted or top-dose-only effect; cell line not stated here; also: potency is read from the fitted curve at half-maximal effect; % of control where 0% means no effect; nearly all actives have a fitted effect of over 65% in size
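Readout is PINK1 immunofluorescence, quantified alongside mitochondrial, cell and nuclear markers by laser-scanning microplate cytometry. Cells from a stable line were exposed to compound titrations (5 concentrations) for 24 hours, with CCCP controls.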
LDHA inh – qHTS assay for inhibitors of human lactate dehydrogenase. AID 1347041, 2019. 480,000 tested, 0.15% active. activity change, % (values are at about 110 or 230 µM). purified LDHA, NADH/diaphorase-resazurin fluorescence; stronger effect = lower value. L-lactate dehydrogenase A chain (Homo sapiens), P00338; in the data active = activity change below about -30%; inconclusive = mostly about -25% to -30%;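 also: plate controls were DMSO wells for no effect and wells without enzyme for full effect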
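Human LDH5 (2 nM) was incubated with 0.06 mM NADH and 0.2 mM pyruvate for 5 min at room temperature in Tris pH 7.4. Remaining NADH was coupled through diaphorase/resazurin, and resorufin fluorescence was read at 0 and 20 min.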
pAkt inh – HTS Assay for Inhibitors of Akt Phophorylation: Primary Screen; AID 651550, 2012; activity change, % for hits at 50 µM; 360,000 tested, 0.32% active; Neuro2A IGF-stimulated pAkt S473 HTRF, 20 min; stronger effect = lower value; in the data active = activity change below about -80%; inconclusive = mostly about -51% to -80%; also: % is scaled to controls: 0 for no effect and ±100 for the full control effect
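Neuro2A cells in DMEM with 0.5% FBS, overnight at 37 deg C, given compound at single 50 µM final, then IGF (6 nM final) for 20 min at 37 deg C. Lysed; phospho-Akt Ser473 by HTRF after 24 h, 665/615 ratio.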
Starred values were filed as active, the others as inactive; [ ] = dose if it differs, or a comment. Unless noted, calls follow the shape of the dose curve; as a rule, active = well fitted curve in the direction sought with a large enough effect; inconclusive = small, poorly fitted or top-dose-only effect, or another doubt; inactive = no such curve, though single readings can be large; an effect the other way counts as inactive or inconclusive.

COc1cccc(OC)c1C(=O)Nc1cc(C)c(O)c(-c2nc3cc(C)ccc3o2)c1 was read as LDHA inh -1.5.
CC(=O)N/N=C/c1cc(C(C)C)cc(/C=N/NC(C)=O)c1O was read as Vif-A3G inh inconclusive, Vif-A3F inh 31.6µM*, Glioma ERSR ind -5.5%, PINK1 modulator 6.8%, LDHA inh 5.8 and pAkt inh inactive.
`COc1ccc(OC)cc1` gave Vif-A3G inh 0.3%, Vif-A3F inh 8.7%, Glioma ERSR ind -3.0%, PINK1 modulator 0.0%, LDHA inh 2.3 and pAkt inh inactive.
Screening CC1Cc2ccccc2N1C(=O)CSc1nnc(CSc2ncccn2)n1C (stereo not drawn) returned Vif-A3G inh 1.7%, Vif-A3F inh -0.4%, Glioma ERSR ind -2.4%, PINK1 modulator -3.6%[38.3 µM], LDHA inh -3.5 and pAkt inh -81.4%*.
`CCOC(=O)c1cc2n(n1)CC(C)(C(=O)NC1CCCC1)N(c1ccc(C)c(F)c1)C2=O` (stereo not drawn) gave LDHA inh 5.3.
CC1Cc2ccccc2N1C(=O)CSC1=NCCS1 (stereo not drawn) was read as Vif-A3G inh 0.9%, Vif-A3F inh -12.5%, Glioma ERSR ind 1.1%, PINK1 modulator 11.2µM*, LDHA inh -1.9 and pAkt inh inactive.
Screening CN1CCc2c(sc3c2C(=O)NC(c2ccc(-c4ccc(Cl)cc4)o2)N3)C1 (stereo not drawn) returned Vif-A3G inh inconclusive, Vif-A3F inh 28.2µM*, Glioma ERSR ind 2.4%, PINK1 modulator 7.7%, LDHA inh -0.5 and pAkt inh inactive.
For CCCN1CCc2c(sc(NC(=O)c3ccc(S(=O)(=O)N(C)c4ccccc4)cc3)c2C(N)=O)C1 the results were Vif-A3G inh inconclusive, Vif-A3F inh 6.31µM*, Glioma ERSR ind -1.5%, PINK1 modulator 15.8%, LDHA inh -4.2 and pAkt inh inactive.
CN(C)CCC(=O)N1C/C(=C/c2ccccc2)C(=O)/C(=C\c2ccccc2)C1 was read as Vif-A3G inh inconclusive, Vif-A3F inh -0.1%, Glioma ERSR ind -14.3%, PINK1 modulator -6.2%, LDHA inh -2.0 and pAkt inh inactive.
Screening CC(C)C(=O)Nc1ccc(Sc2ccc(Br)cc2)cc1 returned LDHA inh 13.5.
For Cc1cc(C)cc(NC(=O)CSc2nc(N)c(NC(=O)c3cccs3)c(=O)[nH]2)c1 the results were Vif-A3G inh -7.1%, Vif-A3F inh 5.5%, Glioma ERSR ind 2.4%, PINK1 modulator -0.6%, LDHA inh -32.4* and pAkt inh inactive.
For COc1ccc(C(O)P(=O)(O)CCc2ccccc2)cc1 (stereo not drawn) the results were Vif-A3G inh 0.2%, Vif-A3F inh -3.5%, Glioma ERSR ind -2.0%, PINK1 modulator -0.2%, LDHA inh -4.7 and pAkt inh -109.2%*.
O=C(NNC(=S)Nc1ccc(F)cc1)c1cccc([N+](=O)[O-])c1 was read as Vif-A3G inh -1.4%, Vif-A3F inh 4.3%, Glioma ERSR ind 1.5%, PINK1 modulator -0.8%, LDHA inh -5.0 and pAkt inh inactive.
Screening COc1cc2nc(/C=C/c3ccc(N(C)C)cc3)sc2cc1SC returned Vif-A3G inh inconclusive, Vif-A3F inh 8.91µM*, Glioma ERSR ind 2.1%, PINK1 modulator 5.8%, LDHA inh 3.1 and pAkt inh inactive.
Screening O=[N+]([O-])c1cc2cccnc2c2ncccc12 returned Vif-A3G inh -21.1%, Vif-A3F inh inconclusive, Glioma ERSR ind -5.1%, PINK1 modulator -1.4%, LDHA inh -11.6 and pAkt inh inactive.
For COc1ccc(/C=C/C(=O)Nc2ccc(OC)cc2[N+](=O)[O-])cc1 the results were Vif-A3G inh -28.3%, Vif-A3F inh inconclusive, Glioma ERSR ind -4.9%, PINK1 modulator 44.7µM*, LDHA inh -4.5 and pAkt inh inactive.
For CC1Cc2ccccc2N1C(=O)CSc1ccccc1 (stereo not drawn) the results were Vif-A3G inh 1.6%, Vif-A3F inh -3.3%, Glioma ERSR ind 4.7%, PINK1 modulator -4.4%[38.3 µM], LDHA inh 2.1 and pAkt inh inactive.
`CCc1ccc(CCC(=O)Nc2sc(C)c(C)c2C(=O)OC)o1` gave Vif-A3G inh -2.4%, Vif-A3F inh -7.0%, Glioma ERSR ind -1.4%, PINK1 modulator 0.1%[38.3 µM], LDHA inh 6.6 and pAkt inh -91.1%*.
Screening Cc1c(CC(=O)NCC(=O)O)c(=O)oc2cc3occ(-c4ccccc4)c3cc12 returned Vif-A3G inh -3.1%, Vif-A3F inh 7.2%, Glioma ERSR ind -2.2%, PINK1 modulator -0.7%, LDHA inh -84.9* and pAkt inh inactive.
For Cc1ccc(N/C(N)=N/c2nc(C)cc(C)n2)cc1 the results were Vif-A3G inh 2.1%, Vif-A3F inh 8.1%, Glioma ERSR ind -6.4%, PINK1 modulator 24.4%, LDHA inh 5.8 and pAkt inh inactive.
For O=C1NC(=S)S/C1=C/c1ccc(N2CCOCC2)o1 the results were Vif-A3G inh 11.2µM*, Vif-A3F inh inactive, Glioma ERSR ind -1.3%, PINK1 modulator 21.4%, LDHA inh 9.1 and pAkt inh inactive.
COC(=O)c1cccc(-n2sc3ccccc3c2=O)c1 was read as Vif-A3G inh -4.3%, Vif-A3F inh -8.4%, Glioma ERSR ind -8.7%, PINK1 modulator -1.2%, LDHA inh inconclusive and pAkt inh inactive.
`Cc1ccc(NS(=O)(=O)c2ccc3c(c2)c(=O)n(CC(=O)N2CCCCCC2)c(=O)n3C)cc1C` gave LDHA inh -0.2.
`O=C(/C=C/c1cccc([N+](=O)[O-])c1)OCC(=O)c1ccc(OC(F)F)cc1OC(F)F` gave LDHA inh 3.9.
`COc1cccc(C2C(C(=O)c3sc(C)nc3C)=C(O)C(=O)N2CCN2CCOCC2)c1OC` (stereo not drawn) gave Vif-A3G inh 0.2%, Vif-A3F inh 0.2%, Glioma ERSR ind 0.6%, PINK1 modulator -2.3%, LDHA inh -7.2 and pAkt inh -121.7%*.
Screening COc1ccc(CN2CCN(C(=O)c3cc4c(s3)CCCC4)CC2)cc1OC returned LDHA inh 2.7.
Cc1nccn1Cc1cccc2ccccc12 was read as Vif-A3G inh -0.9%, Vif-A3F inh -4.1%, Glioma ERSR ind -1.4%, PINK1 modulator 2.8%, LDHA inh -7.0 and pAkt inh inactive.
O=C(c1ccccc1)c1c2c(cc3sc4ccccc4[n+]13)-c1cccc3cccc-2c13 was read as Vif-A3G inh 6.31µM*, Vif-A3F inh inconclusive, Glioma ERSR ind -2.1%, PINK1 modulator inconclusive, LDHA inh 3.2 and pAkt inh inactive.
`CC(=O)N1N=C(c2cc(Cl)ccc2Cl)CC1c1ccc2nccnc2c1` (stereo not drawn) gave LDHA inh -0.2.

From PubChem BioAssay
